Screening data (PubChem)
The list is not random: actives were taken first. Their share in the collection is about 1.7%.
LANA-H2A inh: blockers of LANA interaction with H2A/H2B – biochemical, FP readout, HTS, primary screen. cell-free LANA-H2A/H2B peptide, fluorescence polarization. inhibition, % (test concentration not listed). Protein LANA1 (Human herpesvirus 8 type P (isolate GK18)), Q9QR71. AID 2629, 2010. actives 0.6% (n = 320,000); in the data active means inhibition mostly above about 10%, no sharp cut-off; inactive means mostly below about 6.7%
CTSL1 counter: Fasciola hepatica cathepsin L1 inhibitors, primary screen, counter-screen for PFM18AAP inhibitor project, biochemical, QFRET, fluorogenic peptide substrate; actives 0.49% (n = 300,000); recombinant F. hepatica cathepsin L1, Z-Leu-Arg-MCA fluorescence; inhibition, % at 5.96 µM;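 active means inhibition above the mean of all tested compounds plus 3 SD, set per screening campaign, cut at about 17% in these data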
HDAC3 inh: HDAC3 deacetylase inhibitors, primary screen, biochemical, fluorescence, cell-free homogeneous; recombinant HDAC3, fluorogenic peptide/trypsin coupled; inhibition, % at 8.3 µM; actives 0.15% (n = 320,000); in the data active means inhibition above about 26%, passing the limit was not always enough
Target sequence (O15379 whole entry, looked up): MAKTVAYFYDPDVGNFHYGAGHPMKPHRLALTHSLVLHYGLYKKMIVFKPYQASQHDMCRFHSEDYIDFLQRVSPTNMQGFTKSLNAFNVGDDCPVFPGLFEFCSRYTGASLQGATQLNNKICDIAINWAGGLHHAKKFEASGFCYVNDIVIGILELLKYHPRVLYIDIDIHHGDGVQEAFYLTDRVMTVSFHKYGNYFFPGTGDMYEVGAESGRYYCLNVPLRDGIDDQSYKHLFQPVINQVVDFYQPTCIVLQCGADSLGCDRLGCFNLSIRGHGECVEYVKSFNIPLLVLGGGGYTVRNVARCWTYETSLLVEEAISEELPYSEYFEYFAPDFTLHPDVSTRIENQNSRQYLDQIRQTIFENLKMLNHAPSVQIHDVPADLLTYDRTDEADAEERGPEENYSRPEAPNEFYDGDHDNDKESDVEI
HTR2A ag: mouse Htr2a agonists via beta-arrestin recruitment, primary screen, cell-based, luminescence; 5-hydroxytryptamine receptor 2A (Mus musculus), P35363; CHO-K1 mHTR2A beta-arrestin complementation; percent of 30 µM serotonin response; activation, % at 7.6 µM; actives 0.66% (n = 360,000); AID 624169, 2012;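 active means activation above a run cutoff, the mean activation of all tested compounds plus 3 SD, cut at about 14% in these data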
Numbers stand for hits.

What do the screens show for `Cc1ccc(-c2nnc(Nc3ccc(OCC(N)=O)cc3)c3ccccc23)cc1S(N)(=O)=O`?
LANA-H2A inh: inactive; CTSL1 counter: inactive; HTR2A ag: inactive

Results for CN(c1ccc(C(=O)Nc2ccc3c(c2)OCCO3)cc1)S(C)(=O)=O ?
LANA-H2A inh: inactive; CTSL1 counter: inactive; HDAC3 inh: inactive; HTR2A ag: inactive

How did CCN1CCN(CCCNC(=O)c2ccc3c(c2)N(Cc2ccccc2)CCS3)CC1 do in these assays?
LANA-H2A inh: inactive; CTSL1 counter: 42; HDAC3 inh: inactive; HTR2A ag: inactive

What do the screens show for `N#Cc1cc(Oc2ccccc2)c(-n2nnc3ccccc32)cc1C#N`?
LANA-H2A inh: 26.3; CTSL1 counter: inactive; HDAC3 inh: inactive; HTR2A ag: inactive

What do the screens show for `C=CCn1c(SCC(=O)c2c(N)n(C)c(=O)n(C)c2=O)nc2sc(C)c(C)c2c1=O`?
LANA-H2A inh: 111; CTSL1 counter: inactive; HDAC3 inh: inactive; HTR2A ag: inactive

How did O=C(NCc1nnc(SCC(=O)N2CCOCC2)o1)c1c(F)cccc1F do in these assays?
LANA-H2A inh: inactive; CTSL1 counter: inactive; HDAC3 inh: inconclusive; HTR2A ag: inactive

How did O=S(=O)(c1ccc(S(=O)(=O)N(Cc2ccco2)Cc2ccccc2Cl)cc1)N1CCCC1 do in these assays?
LANA-H2A inh: inactive; CTSL1 counter: inactive; HDAC3 inh: inactive; HTR2A ag: inactive

What do the screens show for `CC(C)(C)C(=O)Nc1cccc(OC(F)(F)C(F)Cl)c1` (configuration not stated)?
LANA-H2A inh: 32.2; CTSL1 counter: inactive; HDAC3 inh: inactive; HTR2A ag: inactive

How did Cc1cc(C)n(C(C)CNS(=O)(=O)c2ccc(C)c(C)c2)n1 (configuration not stated) do in these assays?
LANA-H2A inh: inactive; CTSL1 counter: inactive; HDAC3 inh: inactive; HTR2A ag: inactive

What do the screens show for `O=C(c1ccco1)[C@@H]1[C@@H]2C(=O)N(c3ccccc3)C(=O)[C@@H]2C2c3ccccc3C=CN21` (some centres not stated)?
LANA-H2A inh: inactive; CTSL1 counter: 28.2; HDAC3 inh: inactive; HTR2A ag: inactive

What do the screens show for `O=C(Nc1ccccc1Oc1ccccc1)c1cccs1`?
LANA-H2A inh: inactive; CTSL1 counter: inactive; HDAC3 inh: inactive; HTR2A ag: inactive

How did COc1ccc(C(CNC(=O)c2oc3c(Cl)cccc3c2C)N2CCCC2)cc1 (configuration not stated) do in these assays?
LANA-H2A inh: 22; CTSL1 counter: inactive; HDAC3 inh: inactive; HTR2A ag: inactive

What do the screens show for `Cc1nc(NC(=O)c2ccccc2)sc1Cc1ccc2c(c1)OCO2`?
LANA-H2A inh: inactive; CTSL1 counter: inactive; HDAC3 inh: inactive; HTR2A ag: inactive

What do the screens show for `COc1ccc(/C=C2\CCCc3c2nc2ccccc2c3C(=O)O)cc1OC`?
LANA-H2A inh: 91; CTSL1 counter: inactive; HDAC3 inh: inactive

What do the screens show for `CCCCn1c(N)c(N(CCOC)C(=O)c2oc3ccc(OCC)cc3c2C)c(=O)[nH]c1=O`?
LANA-H2A inh: inactive; CTSL1 counter: inactive; HDAC3 inh: inactive; HTR2A ag: inactive

What do the screens show for `COC(=O)c1ccc(NC(=O)CS(=O)(=O)Cc2ccccc2)cc1`?
LANA-H2A inh: inactive; CTSL1 counter: inactive; HDAC3 inh: inactive; HTR2A ag: inactive

How did COc1cc2c(cc1OC)C(c1ccccc1)N(C(=O)CCl)CC2 (configuration not stated) do in these assays?
LANA-H2A inh: inactive; CTSL1 counter: 31; HDAC3 inh: inactive; HTR2A ag: inactive

Results for CN1CCc2c(sc3nc(NCCO)n(-c4cccc(Cl)c4)c(=O)c23)C1 ?
LANA-H2A inh: inactive; CTSL1 counter: inactive; HDAC3 inh: inactive; HTR2A ag: inactive

What do the screens show for `COc1ccccc1C=C1CCc2ccccc2C1=O`?
HTR2A ag: inactive

How did CC(C)C[C@H](NC(=O)NC(C)C)C(=O)O do in these assays?
LANA-H2A inh: 16.4; CTSL1 counter: inactive; HDAC3 inh: inactive; HTR2A ag: inactive

What do the screens show for `O=C(CCl)Nc1ccc(N2CCCCCC2)cc1`?
LANA-H2A inh: inactive; CTSL1 counter: 21; HDAC3 inh: inactive; HTR2A ag: inactive

Results for CC(C)c1ccc(S(=O)(=O)N2CCN(C(=O)n3ccnc3)CC2)cc1 ?
LANA-H2A inh: inactive; HDAC3 inh: inactive; HTR2A ag: inactive

How did CC(C)(C)C(=O)Nc1ccc(C(=O)N/N=C/c2ccccc2OC(=O)c2ccccc2)cc1 do in these assays?
LANA-H2A inh: inactive; CTSL1 counter: inactive; HDAC3 inh: 35.3; HTR2A ag: inactive

What do the screens show for `COc1cccc(NC(=O)c2ccc(NC(=O)C(C)(C)C)cc2)c1`?
LANA-H2A inh: inactive; CTSL1 counter: inactive; HDAC3 inh: inactive; HTR2A ag: inactive

How did Cc1ccc(C(=O)NC2CCCc3ccccc32)o1 (configuration not stated) do in these assays?
LANA-H2A inh: inactive; CTSL1 counter: 76; HDAC3 inh: inactive; HTR2A ag: inactive

What do the screens show for `Cc1ccc(N2C(=O)[C@@H]3[C@H](C2=O)C2c4ccccc4C=CN2[C@@H]3C(=O)c2ccco2)c(C)c1` (some centres not stated)?
LANA-H2A inh: inactive; CTSL1 counter: 34.7; HDAC3 inh: inactive; HTR2A ag: inactive

Results for COc1ccc(CNC(=O)CSc2nc3ccc(C)cc3[nH]2)cc1OC ?
LANA-H2A inh: inactive; CTSL1 counter: inactive; HDAC3 inh: inactive; HTR2A ag: inactive

What do the screens show for `Cc1ccc(-c2cc(C(=O)N3CCCCC3)c3ccccc3n2)cc1C`?
LANA-H2A inh: inactive; CTSL1 counter: inactive; HDAC3 inh: inactive; HTR2A ag: inactive

Results for CC(=O)N1N=C(c2ccco2)CC1c1cccs1 (configuration not stated) ?
LANA-H2A inh: inactive; CTSL1 counter: inactive; HDAC3 inh: inactive; HTR2A ag: inactive

What do the screens show for `CC(C)Cc1nnc(NC(=O)c2ccc(S(=O)(=O)N3CCCC3)cc2)s1`?
HTR2A ag: inactive

How did CN=c1c([N+](=O)[O-])nn(-c2ccc3c(c2)OCCO3)n1O do in these assays?
LANA-H2A inh: inactive; CTSL1 counter: inactive; HDAC3 inh: inactive; HTR2A ag: inactive

How did O=C(CSc1nnc(-c2cccnc2)n1-c1ccccc1)Nc1ccccc1 do in these assays?
LANA-H2A inh: 15; CTSL1 counter: inactive; HDAC3 inh: inactive; HTR2A ag: inactive

Results for COc1cccc(NC(=O)CSc2ccc3nnc(-c4cccnc4)n3n2)c1 ?
LANA-H2A inh: inactive; CTSL1 counter: inactive; HDAC3 inh: inactive; HTR2A ag: inactive

How did CCN(CC)C(=O)c1cc(-c2ccc3c(c2)OCO3)on1 do in these assays?
LANA-H2A inh: inactive; CTSL1 counter: inactive; HDAC3 inh: inactive; HTR2A ag: inactive

How did CCCCn1c(N)c(N(CCC(C)C)C(=O)c2ccc3ccccc3c2)c(=O)[nH]c1=O do in these assays?
LANA-H2A inh: 32.5; HDAC3 inh: inactive; HTR2A ag: inactive

Results for CN(C)CCNC(=O)C1CC(=O)N(c2ccc(F)c(Cl)c2)C1 (configuration not stated) ?
LANA-H2A inh: 93.7; CTSL1 counter: inactive; HDAC3 inh: inactive; HTR2A ag: inactive
